This is part of a sample that, as a whole, favours compounds with a hit. Of some 83,000 tested, about 20% had one in any assay.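 Plates (96-well) were seeded with cells, treated with compound at one concentration, and incubated for 48 hours before percent growth was determined.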 Unmarked numbers belong to inactive results. The source made the active and inactive calls. The calls were made as follows: active = growth percent below 10; inactive = the rest.

Some test systems named below: RPMI-8226 leukemia; OVCAR-8 ovarian; OVCAR-5 ovarian; OVCAR-4 ovarian; SK-OV-3 ovarian; IGROV1 ovarian; OVCAR-3 ovarian; HS 578T breast; NCI/ADR-RES ovarian; T-47D breast; BT-549 breast; MDA-MB-435 melanoma; SW-620 colon; MCF7 breast; HCT-116 colon; HCC-2998 colon; KM12 colon.
Experiment in all cases: NCI-60 one-dose screen, 48 h (100 = growth as untreated, 0 = no growth, -100 = all killed)
Details in all cases: 10 µM unless noted

With `O=C(CN1CCCCC1)Sc1nnc2sc3ccccc3n12`, the growth was 108% in the assay on RPMI-8226 leukemia; 98.8% in the assay on OVCAR-8 ovarian; 144% with OVCAR-5 ovarian; 105% in the assay with OVCAR-4 ovarian; 89.5% in the assay with SK-OV-3 ovarian; 121% in the assay on IGROV1 ovarian. The growth was 111% with OVCAR-3 ovarian; 110% in the assay with HS 578T breast; 100% in the assay on NCI/ADR-RES ovarian; 92.2% in the assay with T-47D breast; 104% with BT-549 breast; 111% in the assay with MDA-MB-435 melanoma. Moreover, the growth was 101% in the assay on SW-620 colon; 92.9% in the assay on MCF7 breast; 95.3% in the assay on HCT-116 colon; 116% in the assay on HCC-2998 colon; 104% in the assay on KM12 colon.
Consider `O=C1c2ccccc2-c2c1nc1ccccc1[n+]2[O-]`, for which the growth with RPMI-8226 leukemia is 106%; with OVCAR-8 ovarian, 108%; in the assay on OVCAR-5 ovarian, 94.9%; in the assay with OVCAR-4 ovarian, 115%; in the assay with SK-OV-3 ovarian, 102%; with IGROV1 ovarian, 99.9%. The growth in the assay on OVCAR-3 ovarian is 107%; in the assay on HS 578T breast, 106%; in the assay on NCI/ADR-RES ovarian, 105%; with T-47D breast it was 107%; with BT-549 breast, 98.2%; in the assay with MDA-MB-435 melanoma, 110%. The growth is 97.5% with SW-620 colon; 95.8% in the assay on MCF7 breast; 98.5% in the assay with HCT-116 colon; 104% in the assay on HCC-2998 colon; 101% with KM12 colon.
On to `O=C(Nc1ccc(Cl)cc1)c1cc2c(cc1O)[nH]c1ccccc12`, for which the growth in the assay on RPMI-8226 leukemia is -61.6% (active); with OVCAR-8 ovarian it was 8.57% (active); in the assay with OVCAR-5 ovarian, 59.8%; with OVCAR-4 ovarian, 30.6%; with SK-OV-3 ovarian, 24.4%; with IGROV1 ovarian, 163%. In addition, the growth is 6.34% (active) in the assay with OVCAR-3 ovarian; 52% with HS 578T breast; 0.0543% (active) in the assay on NCI/ADR-RES ovarian; -1.88% (active) with T-47D breast; 26.5% with BT-549 breast; -25.6% (active) in the assay on MDA-MB-435 melanoma. Further, the growth is 19.1% with SW-620 colon; 8.67% (active) with MCF7 breast; 14.1% in the assay on HCT-116 colon; -21.5% (active) in the assay on HCC-2998 colon; 37.5% with KM12 colon.
As for `Cc1cc2c(cc1C)Nc1sc(NC(=O)CN3CCN(C)CC3)nc1C(=O)N2`, the growth was 105% in the assay with RPMI-8226 leukemia; 103% in the assay with OVCAR-8 ovarian; 105% with OVCAR-5 ovarian; 108% in the assay on OVCAR-4 ovarian; 99.6% in the assay on SK-OV-3 ovarian; 112% with IGROV1 ovarian. Moreover, the growth in the assay on OVCAR-3 ovarian is 112%; in the assay with HS 578T breast, 106%; in the assay on NCI/ADR-RES ovarian it was 103%; in the assay on T-47D breast, 94.1%; in the assay with BT-549 breast, 109%; in the assay with MDA-MB-435 melanoma it was 111%. Also, the growth was 116% with SW-620 colon; 97.5% in the assay with MCF7 breast; 101% in the assay with HCT-116 colon; 101% in the assay with HCC-2998 colon; 102% with KM12 colon.
Take `C/C(=N/N=C(N)N)c1ccc(N)cc1`: the growth is 190% in the assay with RPMI-8226 leukemia; 111% in the assay with OVCAR-8 ovarian; 105% with OVCAR-5 ovarian; 100% in the assay on OVCAR-4 ovarian; 105% with SK-OV-3 ovarian; -12.3% (active) with IGROV1 ovarian. The growth in the assay with OVCAR-3 ovarian is 93.1%; in the assay with HS 578T breast it was 73.3%; in the assay with NCI/ADR-RES ovarian, 103%; in the assay on T-47D breast it was 94.7%; in the assay with BT-549 breast it was 70.1%; with MDA-MB-435 melanoma, 49%. Further, the growth in the assay with SW-620 colon is 97%; in the assay with MCF7 breast, 81.3%; in the assay with HCT-116 colon, 103%; in the assay on KM12 colon, 96%.
On to `COc1ccc(-n2nnc(C(=O)O)c2-c2cc(OC)c(OC)c(OC)c2)cc1`, for which the growth with RPMI-8226 leukemia was 99.5%; in the assay with OVCAR-8 ovarian it was 100%; in the assay on OVCAR-5 ovarian it was 103%; in the assay with OVCAR-4 ovarian it was 109%; with SK-OV-3 ovarian it was 99.1%; in the assay with IGROV1 ovarian, 116%. In addition, the growth is 119% with OVCAR-3 ovarian; 102% in the assay with HS 578T breast; 109% in the assay with NCI/ADR-RES ovarian; 104% in the assay with T-47D breast; 101% in the assay on BT-549 breast; 121% in the assay with MDA-MB-435 melanoma. The growth with SW-620 colon was 104%; in the assay with MCF7 breast, 102%; with HCT-116 colon, 100%; with HCC-2998 colon it was 99.1%; with KM12 colon, 105%.
As to `COc1ccc(C2CC(c3ccc(OC)c(OC)c3)=NN2C(=O)c2cc(OC)c(OC)c(OC)c2)cc1` (stereo unspecified), the growth with RPMI-8226 leukemia was 50.2%; in the assay on OVCAR-8 ovarian, 34.2%; with OVCAR-5 ovarian, 66.5%; in the assay with OVCAR-4 ovarian it was 58.8%; in the assay with SK-OV-3 ovarian, 30.3%; in the assay on IGROV1 ovarian it was 31.5%. Also, the growth with OVCAR-3 ovarian is -45.1% (active); with HS 578T breast, -14% (active); in the assay on NCI/ADR-RES ovarian, 13%; with T-47D breast it was 36.4%; in the assay on BT-549 breast it was 27.6%; in the assay on MDA-MB-435 melanoma, -26.6% (active). Also, the growth with SW-620 colon is 20.9%; with MCF7 breast, 27.6%; in the assay with HCT-116 colon, 20.6%; with HCC-2998 colon, 61.1%; in the assay on KM12 colon, 16.2%.
With `Cc1ccccc1-c1cc(Cc2ccccc2O)c(=O)[nH]n1`, the growth is 78.6% in the assay on RPMI-8226 leukemia; 91.8% in the assay on OVCAR-8 ovarian; 118% in the assay with OVCAR-5 ovarian; 106% in the assay with OVCAR-4 ovarian; 253% with SK-OV-3 ovarian; 86.6% in the assay on IGROV1 ovarian. Besides, the growth is 100% in the assay with OVCAR-3 ovarian; 104% with HS 578T breast; 111% in the assay with NCI/ADR-RES ovarian; 200% in the assay with T-47D breast; 112% in the assay on BT-549 breast; 109% with MDA-MB-435 melanoma. The growth in the assay on SW-620 colon was 116%; in the assay with MCF7 breast, 103%; in the assay on HCT-116 colon, 93.5%; with HCC-2998 colon it was 124%; with KM12 colon, 98.1%.
With `COc1cc2c(cc1OC)C1CCN3C(=O)CCC3N1CC2` (stereo unspecified), the growth is 102% in the assay on RPMI-8226 leukemia; 113% with OVCAR-8 ovarian; 109% with OVCAR-5 ovarian; 116% in the assay with OVCAR-4 ovarian; 112% with SK-OV-3 ovarian; 125% in the assay with IGROV1 ovarian. Further, the growth in the assay on OVCAR-3 ovarian is 113%; in the assay on HS 578T breast, 97.9%; in the assay with NCI/ADR-RES ovarian, 99.6%; in the assay with T-47D breast, 105%; in the assay on BT-549 breast, 107%; with MDA-MB-435 melanoma, 113%. Besides, the growth is 106% in the assay on SW-620 colon; 103% with MCF7 breast; 109% with HCT-116 colon; 101% in the assay on HCC-2998 colon; 109% with KM12 colon.
As to `COc1cc(OC)c2cc(C(=O)O)c(=O)oc2c1`, the growth is 43% in the assay with RPMI-8226 leukemia; 94.4% in the assay with OVCAR-8 ovarian; 106% with OVCAR-5 ovarian; 130% with OVCAR-4 ovarian; 99.9% in the assay on SK-OV-3 ovarian; 55.2% in the assay with IGROV1 ovarian. Moreover, the growth in the assay with OVCAR-3 ovarian is 102%; in the assay on HS 578T breast, 134%; in the assay on NCI/ADR-RES ovarian, 112%; in the assay on T-47D breast, 99.4%; in the assay on BT-549 breast, 77.5%; in the assay with MDA-MB-435 melanoma, 76.8%. In addition, the growth in the assay with SW-620 colon was 103%; with MCF7 breast it was 94.2%; with HCT-116 colon it was 103%; with KM12 colon it was 114%.
For the compound `COc1cc(C2=NN(C(C)=O)C(c3ccc(OC(C)=O)cc3OC(C)=O)O2)c(OC(C)=O)c2ccccc12` (stereo unspecified), the growth in the assay on RPMI-8226 leukemia was 8.23% (active); with OVCAR-8 ovarian, 8.46% (active); in the assay with OVCAR-5 ovarian it was 54%; in the assay on OVCAR-4 ovarian, 21.1%; with SK-OV-3 ovarian, 20.1%; in the assay with IGROV1 ovarian, 21.7%. For the same compound, the growth was 20.5% in the assay with OVCAR-3 ovarian; 56.7% with HS 578T breast; 11.7% in the assay on NCI/ADR-RES ovarian; 11.3% with T-47D breast; 23.8% with BT-549 breast; 28.8% with MDA-MB-435 melanoma. Also, the growth is 30.9% in the assay with SW-620 colon, 14.1% in the assay on MCF7 breast, 14.4% with HCT-116 colon and 22.3% in the assay with KM12 colon.
With `CCN1C2=C(SC(=S)C1=C1SC(C(=O)OC)=C(C(=O)OC)S1)SC(=Nc1ccc(OC)cc1)C2=O`, the growth with RPMI-8226 leukemia was -13.4% (active); in the assay with OVCAR-8 ovarian, -21.7% (active); in the assay on OVCAR-5 ovarian, -24.6% (active); in the assay with OVCAR-4 ovarian, 5.88% (active); in the assay on SK-OV-3 ovarian, 61%; in the assay on IGROV1 ovarian, -58.3% (active). Also, the growth is -61% (active) in the assay on OVCAR-3 ovarian; 26.2% with HS 578T breast; -12.2% (active) in the assay with NCI/ADR-RES ovarian; 12.7% with T-47D breast; -80.5% (active) in the assay with BT-549 breast; -40.3% (active) in the assay with MDA-MB-435 melanoma. Also, the growth with SW-620 colon was -67.4% (active); in the assay on MCF7 breast it was 4.13% (active); in the assay on HCT-116 colon, -80% (active); with HCC-2998 colon, -66.3% (active); with KM12 colon, -89.1% (active).

Source of the values: PubChem BioAssay (NCI).
